Experimental data taken from PubChem BioAssay.
The source made the active and inactive calls. Unless noted, how the calls were made is not given here.

How the values were obtained:
[1] = compounds binding Alexa647 anti-His antibody – biochemical, small-molecule microarray, 635 nm fluorescence, artefact control for SMM control protein annotation, primary screen (AID 1128); conditions: higher = more signal;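 further: score merges feature fluorescence with signal-to-noise for each printed compound spot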
[2] = system: Human papillomavirus type 1a E7 protein (residues 1-88); experiment: HPV1a E7 small-molecule binders, primary screen, biochemical, small-molecule microarray, residues 1-88, 635 nm (AID 1129); conditions: small-molecule microarray binding, fluorescence 635 nm; higher = more signal
[3] = molecular target: Focal adhesion kinase 1 (Homo sapiens) (UniProt Q05397); experiment: PTK2 protein binding on printed compound slides – biochemical, small-molecule microarray, 635/667 nm fluorescence, BSA, DTT, primary screen (AID 1130); conditions: 635 nm fluorescence, higher = more signal;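 further: composite of spot emission at 667 nm and signal to noise over triplicate slides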
Chain of Focal adhesion kinase 1 (Homo sapiens) (Q05397 whole entry, looked up): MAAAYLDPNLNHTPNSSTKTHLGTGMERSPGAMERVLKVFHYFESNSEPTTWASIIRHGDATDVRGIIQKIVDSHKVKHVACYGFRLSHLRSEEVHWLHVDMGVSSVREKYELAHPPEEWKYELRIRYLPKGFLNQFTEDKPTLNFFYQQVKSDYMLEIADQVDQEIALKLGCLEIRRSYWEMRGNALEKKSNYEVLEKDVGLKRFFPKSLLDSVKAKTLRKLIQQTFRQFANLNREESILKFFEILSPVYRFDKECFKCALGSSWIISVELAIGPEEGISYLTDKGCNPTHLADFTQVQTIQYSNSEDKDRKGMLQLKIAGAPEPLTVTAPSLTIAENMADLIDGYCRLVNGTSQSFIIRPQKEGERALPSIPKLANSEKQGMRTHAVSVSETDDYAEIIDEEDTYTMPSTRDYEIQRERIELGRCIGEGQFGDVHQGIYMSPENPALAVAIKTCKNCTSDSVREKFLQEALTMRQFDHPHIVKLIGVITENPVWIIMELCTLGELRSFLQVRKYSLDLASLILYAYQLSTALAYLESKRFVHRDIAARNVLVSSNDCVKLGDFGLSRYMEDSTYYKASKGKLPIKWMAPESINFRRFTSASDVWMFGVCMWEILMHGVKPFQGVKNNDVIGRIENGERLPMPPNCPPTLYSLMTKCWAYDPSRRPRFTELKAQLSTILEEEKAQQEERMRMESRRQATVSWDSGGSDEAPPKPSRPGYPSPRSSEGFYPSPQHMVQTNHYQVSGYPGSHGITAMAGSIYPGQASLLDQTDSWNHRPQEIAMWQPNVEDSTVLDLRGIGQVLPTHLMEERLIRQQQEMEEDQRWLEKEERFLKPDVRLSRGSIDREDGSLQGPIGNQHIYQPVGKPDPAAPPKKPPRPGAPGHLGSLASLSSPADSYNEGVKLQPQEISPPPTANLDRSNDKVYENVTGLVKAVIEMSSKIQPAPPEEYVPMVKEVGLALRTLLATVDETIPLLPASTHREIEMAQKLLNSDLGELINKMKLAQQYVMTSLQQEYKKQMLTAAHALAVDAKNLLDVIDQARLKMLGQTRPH

[4] = system: Fibrinogen (Alexa647-labelled); experiment: Alexa647-fibrinogen binding to printed small molecules – biochemical, small-molecule microarray, 635/667 nm fluorescence, artefact control for SMM control-protein annotation, profiling panel (AID 1131); conditions: fibrinogen-A647 binding fluorescence, higher = more signal;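 further: z-score merges 667 nm fluorescence with per-spot signal-to-noise over triplicate slides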
[5] = molecular target: Follistatin (Homo sapiens) (UniProt P19883); experiment: FST protein binding to printed compounds – biochemical, small-molecule microarray, 635/667 nm fluorescence, primary screen (AID 1132); conditions: 635 nm fluorescence, higher = more signal
Chain of Follistatin (Homo sapiens) (P19883 whole entry, looked up): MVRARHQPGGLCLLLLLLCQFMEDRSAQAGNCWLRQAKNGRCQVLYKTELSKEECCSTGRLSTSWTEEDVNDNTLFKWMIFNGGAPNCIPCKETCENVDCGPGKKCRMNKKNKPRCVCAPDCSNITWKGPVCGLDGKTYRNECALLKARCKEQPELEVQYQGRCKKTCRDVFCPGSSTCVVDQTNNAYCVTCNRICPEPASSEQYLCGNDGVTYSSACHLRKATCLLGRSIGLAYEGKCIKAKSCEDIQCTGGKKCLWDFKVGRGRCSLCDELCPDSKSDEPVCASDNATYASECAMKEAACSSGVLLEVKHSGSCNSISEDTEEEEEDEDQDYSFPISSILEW

[6] = molecular target: Fibroblast growth factor 2 (Homo sapiens) (UniProt P09038); experiment: basic fibroblast growth factor binding to printed compounds – biochemical, small-molecule microarray, 635/667 nm fluorescence, primary screen (AID 1133); conditions: FGF2, fluorescence 635/667, higher = more signal
Chain of Fibroblast growth factor 2 (Homo sapiens) (P09038 whole entry, looked up): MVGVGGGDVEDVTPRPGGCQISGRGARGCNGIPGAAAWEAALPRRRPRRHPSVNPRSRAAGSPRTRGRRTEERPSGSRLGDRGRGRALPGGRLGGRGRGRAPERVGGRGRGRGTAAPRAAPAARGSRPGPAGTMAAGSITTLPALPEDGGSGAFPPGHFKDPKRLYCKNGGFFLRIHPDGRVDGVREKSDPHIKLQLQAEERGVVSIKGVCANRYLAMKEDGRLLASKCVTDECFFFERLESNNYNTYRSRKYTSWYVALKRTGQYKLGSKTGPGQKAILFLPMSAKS

[7] = JC-1 mitochondrial potential readout, lung cancer cells – cell-based, A549, JC-1 fluorescence, basal, 24 h, 100 nL, profiling panel (AID 1138); conditions: higher = more signal;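 further: A549 lung adenocarcinoma cells under basal conditions with no added stimulus; test concentration not given here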
[8] = system: Lefty1; experiment: Lefty1 protein binding to printed compounds – biochemical, small-molecule microarray, 635/667 nm fluorescence, primary screen (AID 1139); conditions: fluorescence 635/667, higher = more signal
[9] = system: wheat germ agglutinin (Triticum aestivum), Alexa647-labelled; experiment: Alexa647-WGA lectin binding to printed small molecules – biochemical, small-molecule microarray, 635/667 nm fluorescence, artefact control for SMM control-protein annotation, profiling panel (AID 1140); conditions: WGA-A647 binding, 635 nm fluorescence, higher = more signal;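 further: score merges 667 nm feature emission with signal to noise over triplicate slides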
[10] = molecular target: Luciferin 4-monooxygenase (Photinus pyralis) (UniProt P08659); experiment: inhibition of purified Photinus pyralis luciferase – biochemical, luminescence, purified enzyme, 2006 set, primary screen (AID 1141); conditions: purified firefly luciferase, SteadyGlo luminescence, 30 min; higher = more signal, called active from +8 up or from −8 down;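 further: cell-free assay with purified firefly luciferase at 100 ng per well in PBS; test concentration not given here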
Chain of Luciferin 4-monooxygenase (Photinus pyralis) (P08659 whole entry, looked up): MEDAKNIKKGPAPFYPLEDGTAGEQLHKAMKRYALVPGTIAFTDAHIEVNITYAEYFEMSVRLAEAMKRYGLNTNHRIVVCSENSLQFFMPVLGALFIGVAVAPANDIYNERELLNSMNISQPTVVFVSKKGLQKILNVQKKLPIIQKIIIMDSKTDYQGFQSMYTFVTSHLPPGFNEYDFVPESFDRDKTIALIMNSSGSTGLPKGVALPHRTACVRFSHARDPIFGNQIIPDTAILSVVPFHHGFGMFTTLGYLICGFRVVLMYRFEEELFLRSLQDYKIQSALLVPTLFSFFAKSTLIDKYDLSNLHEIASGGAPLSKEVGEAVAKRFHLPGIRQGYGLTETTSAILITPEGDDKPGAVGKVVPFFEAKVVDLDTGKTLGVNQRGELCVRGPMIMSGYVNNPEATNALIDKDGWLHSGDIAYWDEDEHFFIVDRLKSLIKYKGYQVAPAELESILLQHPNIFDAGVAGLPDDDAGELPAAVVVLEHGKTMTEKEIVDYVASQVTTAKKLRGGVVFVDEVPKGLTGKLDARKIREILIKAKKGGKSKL

[11] = system: Wnt5a (protein binding on small-molecule microarray); experiment: small molecules binding Wnt5a protein – biophysical, small-molecule microarray, 635/667 nm fluorescence, primary screen (AID 1142); conditions: 635 nm fluorescence, higher = more signal;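 further: fluorescence read at 667 nm with signal to noise per printed feature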
[12] = ATP-based viability of Huh7 replicon cells – cell-based, CellTiter-Glo luminescence, basal, 48 h, cytotoxicity control for HCV replication inhibitor project, primary screen (AID 1143); conditions: higher = more signal, called active from +8 up or from −8 down;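 further: Huh7 hepatoma cells carrying a hepatitis C replication reporter with no stimulus; test concentration not given here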
[13] = Pseudomonas biofilm growth suppression – PAO1 strain, BacTiter-Glo luminescence, LB-PBS, primary screen (AID 1144); conditions: P. aeruginosa PAO1 biofilm, 12 h, higher = more signal
[14] = basal CRE-LacZ reporter activity in PC12 – cell-based, unstimulated, primary screen (AID 1145); conditions: no forskolin, luminescence, 4.5 h, higher = more signal, called active from +8 up or from −8 down
[15] = forskolin-driven CRE-LacZ activity in PC12 – cell-based, CRE-LacZ reporter, forskolin-stimulated, primary screen (AID 1146); conditions: luminescence, 4.5 h, higher = more signal, called active from +8 up or from −8 down;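 further: PC12 cells with 6xCRE LacZ reporter stimulated by forskolin 10 µM; beta-galactosidase reporter signal reflecting CREB driven transcription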
[16] = molecular target: Streptavidin (Streptomyces avidinii) (UniProt P22629); experiment: compounds binding control protein streptavidin – biophysical, small-molecule microarray, 635/667 nm fluorescence, artefact control for SMM compound annotation, primary screen (AID 1147); conditions: higher = more signal;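 further: signal reflects streptavidin binding to arrayed compounds as a control protein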
Chain of Streptavidin (Streptomyces avidinii) (P22629 whole entry, looked up): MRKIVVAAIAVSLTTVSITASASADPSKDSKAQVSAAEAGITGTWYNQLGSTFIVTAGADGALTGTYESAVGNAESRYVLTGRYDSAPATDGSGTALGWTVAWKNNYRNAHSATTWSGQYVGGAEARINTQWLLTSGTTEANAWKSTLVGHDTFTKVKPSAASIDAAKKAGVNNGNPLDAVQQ

[17] = probe aInhba binding on compound microarray – biochemical, small-molecule microarray, 635/667 nm fluorescence, primary screen (AID 1148); conditions: higher = more signal;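 further: score merges 667nm spot fluorescence with signal-to-noise for antibody binding to printed compounds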
[18] = molecular target: Torsin-1A (Homo sapiens) (UniProt O14656); experiment: TOR1A wild-type binding on microarray – cell lysate, small-molecule microarray, lysate, 635/667 nm, primary screen (AID 1149); conditions: COS7 hTOR1A-WT lysate, 635 nm fluorescence, higher = more signal
Chain of Torsin-1A (Homo sapiens) (O14656 whole entry, looked up): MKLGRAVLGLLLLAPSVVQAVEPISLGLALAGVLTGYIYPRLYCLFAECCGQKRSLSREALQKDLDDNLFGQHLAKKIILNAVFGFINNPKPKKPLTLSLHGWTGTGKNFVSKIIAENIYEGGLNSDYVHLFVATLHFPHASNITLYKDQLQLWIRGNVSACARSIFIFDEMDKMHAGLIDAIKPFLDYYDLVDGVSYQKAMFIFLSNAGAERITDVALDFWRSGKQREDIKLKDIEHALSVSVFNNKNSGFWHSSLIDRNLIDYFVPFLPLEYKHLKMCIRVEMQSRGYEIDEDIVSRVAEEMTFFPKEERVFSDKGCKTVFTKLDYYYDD

[19] = molecular target: Torsin-1A (Homo sapiens) (UniProt O14656); experiment: torsin A mutant lysate binding on microarrays – cell lysate, small-molecule microarray, COS7 lysate, 635/667 nm fluorescence, primary screen (AID 1150); conditions: COS7 hTOR1A mutant lysate, 635 nm fluorescence, higher = more signal;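 further: score pools 667 nm emission and signal to noise measuring lysate protein binding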
[20] = system: Sonic hedgehog protein (Shh); experiment: Sonic hedgehog microarray binding compounds – biochemical, small-molecule microarray, 635/667 nm fluorescence, primary screen (AID 1151); conditions: 635 nm fluorescence, higher = more signal;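 further: Shh protein binding to compounds spotted on small-molecule microarray slides; score combines spot fluorescence intensity with signal-to-noise across triplicate slides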

Compound	composite z-score [1]	composite z-score [2]	composite z-score [3]	composite z-score [4]	composite z-score [5]	composite z-score [6]	z-score [7]	composite z-score [8]	composite z-score [9]	z-score [10]	composite z-score [11]	z-score [12]	z-score [13]	z-score [14]	z-score [15]	composite z-score [16]	composite z-score [17]	composite z-score [18]	composite z-score [19]	composite z-score [20]
COCC1=C2[C@@H](CCc3ccccc3)OB(O)C[C@@H]2n2c(=O)n(-c3ccccc3)c(=O)n2C1	0.241	-0.028	-0.0493	-0.434	0.133	0.506	0.581	0.336	-0.228	-1.19 (inactive)	0.102	-0.405 (inactive)	0.523 (inactive)	2.22 (inactive)	-0.714 (inactive)	-0.324	-0.082	-0.0531	-0.066	0.966
CO[C@@H]1COC(=O)CCC[C@@H](C)[C@H](OC)COC(=O)[C@H](Cc2ccccc2)NC(=O)CC=C[C@H]1C	0.393	-2.53	-0.268	-0.876	1.29	0.273	-0.972	0.978	-0.271	-0.418 (inactive)	-0.706	-1.08 (inactive)	-0.894 (inactive)	0.0897 (inactive)	1.18 (inactive)	-0.431	-0.159	1.34	-0.0271	1.99
C=CC[C@@H]1C=C[C@H](ON=Cc2ccc(C(=O)N3[C@H](c4ccc(C)cc4)[C@@H](C)CC[C@H]3C(=O)OC)cc2)[C@@H](CO)O1	-0.672	0.973	0.181	0.302	0.333	0.646	-0.154	0.387	0.0608	1.27 (inactive)	0.14	-1.33 (inactive)	0.694 (inactive)	3.89 (inactive)	0.062 (inactive)	-0.161	-0.0791	-0.0434	0.0034	0.68
COc1ccc(O[C@H]2C=C[C@@H](c3ccccc3)O[C@@H]2COC(=O)CCC(C)=NO[C@@H](C)c2cc(-c3c(C)cc(C)cc3C)no2)cc1	-0.566	-0.23	-0.174	-0.223	-1.32	-0.848	0.67	-0.773	-0.204	1.21 (inactive)	-0.61	-0.961 (inactive)	-0.587 (inactive)	-0.315 (inactive)	0.65 (inactive)	-0.987	-0.295	-1.29	-1.04	0.224
COc1cccc([C@H]2Oc3ccc(OC)cc3C(=NOC(C)CN3CCCc4nc(C)c(C)cc43)[C@@H]2O)c1 (stereo not given in full)	2.41	0.857	0.394	-0.712	0.073	0.125	0.128	0.809	-0.299	0.149 (inactive)	0.35	-0.252 (inactive)	1.28 (inactive)	2.71 (inactive)	-0.0145 (inactive)	-0.504	0.0442	0.433	0.27	0.478
CCCCc1nc2c(c3c1C[C@H](C)OC3)CN(CCC(C)C)CC2	0.965	1.13	0.0171	0.928	0.818	0.732	1.8	1.17	0.399	-0.438 (inactive)	0.122	-0.262 (inactive)	-0.578 (inactive)	7.7 (inactive)	-1.14 (inactive)	0.0392	-0.0074	0.888	0.622	0.992
COC(=O)C1=CCC(c2cccc(Cl)c2)O1 (stereo not given)	0.192	0.24	-0.126	0.346	-0.399	-0.473	-0.816	-0.319	-0.455	1.74 (inactive)	-0.241	-4.35 (inactive)	-1.52 (inactive)	0.388 (inactive)	-0.551 (inactive)	-0.0713	0.0742	0.0026	-0.58	-0.534
COc1ccc(OC[C@H]2Cc3c(-c4ccccc4)nc4c(c3CO2)CN(CCOc2ccccc2)CC4)cc1	1.78	0.928	0.169	0.811	0.923	0.596	0.774	1.25	0.387	-0.356 (inactive)	0.133	-3.41 (inactive)	-1.27 (inactive)	5.99 (inactive)	-1.02 (inactive)	0.633	0.109	0.086	0.534	1.37
COc1ccc([Si](C)(C)[C@@H]2[C@@H](CCO)O[C@]3(C(=O)N(Cc4ccc(NC(C)=O)cc4)c4ccccc43)[C@H]2C)cc1	1.92	1.22	0.11	0.963	1.07	0.228	-0.898	0.727	0.771	0.377 (inactive)	0.913	-8.01 (active)	0.525 (inactive)	3.57 (inactive)	-2.33 (inactive)	0.627	0.16	0.412	1.21	1.35
CCCCCN1CC=CC23O[C@@H]4C=CCOC(=O)[C@@H]4[C@H]2C(=O)N(C(CO)C(C)C)[C@@H]3C1=O (stereo not given in full)	0.373	-1.02	-0.565	-0.217	0.142	-0.533	-0.348	0.0028	-0.521	0.281 (inactive)	-0.389	-0.524 (inactive)	0.921 (inactive)	-0.757 (inactive)	0.371 (inactive)	-0.263	0.0013	-1.34	-1.38	0.298
